{
  "source": "PubChem BioAssay (NCATS)",
  "note": "Results filed as inconclusive are left out. Values without a mark were called inactive. The source made the active and inactive calls. Calls come from the whole dose curve; as a rule, active = well fitted inhibition curve with a large enough effect; inconclusive = small, poorly fitted or top-dose-only effect; inactive = flat fitted curve, though single readings scatter. Potency is the fitted concentration of half-maximal effect.",
  "data": [
    {"system": "Zika virus NS2B-NS3 protease", "experiment": "Primary screen GU AMC qHTS for Zika virus inhibitors (AID 1347154); note: nearly all actives have a fitted effect of over 70% in size;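 for activity change, negative = inhibition: 0% = no-inhibitor control and -100% = no-enzyme control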", "conditions": "Zika NS2B-NS3 unlinked protease, AMC fluorogenic substrate; series mostly up to 54.1 µM; activity change, negative = inhibition: at the top concentration", "how_it_was_run": "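Fluorogenic AMC-substrate cleavage by noncovalent NS2B-NS3 protease complex (25 nM, pH 8.0 Tris buffer with Tween 20) followed for 15 minutes at room temperature (~20% conversion). Percent inhibition from ex340/em450 signal change, fitted by 4-parameter Hill equation.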", "values": [
      {"molecule": "CC1=C(C(=O)O)N2C(=O)[C@@H](N)[C@H]2SC1", "activity change, negative = inhibition": "-9.12% [at 25.8 µM]"},
      {"molecule": "CCCC[N+]1(C)[C@H]2CC(OC(=O)[C@H](CO)c3ccccc3)C[C@H]1[C@H]1O[C@H]12", "note": "(stereo not given in full)", "activity change, negative = inhibition": "-4.57%"},
      {"molecule": "CC1(C)CC/C(=C/c2ccc(Cl)cc2)C1(O)Cn1cncn1", "note": "(stereo not given)", "activity change, negative = inhibition": "4.09% [at 104 µM]"},
      {"molecule": "Nc1ccc(Cl)cc1N", "activity change, negative = inhibition": "-6.01% [at 104 µM]"},
      {"molecule": "COC(C)(C)CCCC(C)C/C=C/C(C)=C/C(=O)OC(C)C", "note": "(stereo not given)", "activity change, negative = inhibition": "-0.976%"},
      {"molecule": "COc1ccc2c(c1)[C@]13CCCCC1C(C2)N(C)CC3", "note": "(stereo not given in full)", "activity change, negative = inhibition": "2.49%"},
      {"molecule": "Nc1ccc(Sc2ccc(N)cc2)cc1", "activity change, negative = inhibition": "3.99% [at 104 µM]"},
      {"molecule": "CCCCCCCCCC(CC)c1ccc(S(=O)(=O)O)cc1", "note": "(stereo not given)", "Potency": "11.7 µM (active)"},
      {"molecule": "COc1nn(CSP(=S)(OC)OC)c(=O)s1", "activity change, negative = inhibition": "2.6% [at 104 µM]"},
      {"molecule": "C#CC1(O)CCC2C3CCC4=CC(=O)CCC4(C)C3CCC21C", "note": "(stereo not given)", "activity change, negative = inhibition": "1.46%"},
      {"molecule": "CC[N+]1(CCOC(=O)C(O)(c2ccccc2)c2ccccc2)CCCCC1", "activity change, negative = inhibition": "3.74%"},
      {"molecule": "CC(C)(C)[C@]1(O)C[C@@H]2OC(=O)C[C@@]23C(=O)O[C@@H]2OC(=O)[C@H](O)C213", "note": "(stereo not given in full)", "activity change, negative = inhibition": "24.8%"},
      {"molecule": "CC(O)=C(C#N)C(=O)Nc1cc(Br)ccc1Br", "activity change, negative = inhibition": "-9.8%"},
      {"molecule": "Cc1nc(-c2ccc(-c3ccc(C(=O)N4CCc5cc6c(cc54)C4(CCN(C)CC4)CO6)cc3)c(C)c2)no1", "activity change, negative = inhibition": "24.4%"},
      {"molecule": "C#C[C@]1(O)C=C[C@@H]2[C@@H]3CCC4=CC(=O)CC[C@@H]4[C@H]3CC[C@@]21CC", "activity change, negative = inhibition": "10.9%"},
      {"molecule": "CC(=O)O[C@@]12CO[C@H]1C[C@H](O)[C@@]1(C)C(=O)[C@H](O)C3=C(C)[C@@H](O)C[C@@](O)([C@@H](OC(=O)c4ccccc4)[C@@H]21)C3(C)C", "activity change, negative = inhibition": "16.1%"},
      {"molecule": "C[C@H]([C@H](O)CCC(C)(C)O)[C@H]1CC[C@@]2(O)C3=CC(=O)[C@@H]4C[C@@H](O)[C@@H](O)C[C@]4(C)[C@@H]3CC[C@]12C", "activity change, negative = inhibition": "7.96%"},
      {"molecule": "CCOP(=O)(OCC)C(C)NC(=O)N(CCCl)N=O", "note": "(stereo not given)", "activity change, negative = inhibition": "12.6%"},
      {"molecule": "O=[N+]([O-])c1ccc([As](=O)(O)O)cc1", "activity change, negative = inhibition": "-3.68%"},
      {"molecule": "CSCC[C@@H](NC(=O)[C@@H](Cc1ccccc1)NC(=O)CNC(=O)CNC(=O)[C@@H](N)Cc1ccc(O)cc1)C(=O)O", "activity change, negative = inhibition": "16.1%"},
      {"molecule": "O=[N+]([O-])c1c2ccccc2cc2ccccc12", "activity change, negative = inhibition": "-3.52% [at 104 µM]"},
      {"molecule": "CCO/N=C(\\CC)C1=C(O)CC(c2c(C)cc(C)cc2C)CC1=O", "note": "(stereo not given)", "activity change, negative = inhibition": "-4.17% [at 104 µM]"},
      {"molecule": "COCCOCCO", "activity change, negative = inhibition": "-6.81% [at 104 µM]"},
      {"molecule": "C=C1C[C@H]2[C@H]3CCC(=O)[C@@]3(C)CC[C@@H]2[C@@]2(C)C=CC(=O)C=C12", "activity change, negative = inhibition": "-8.02%"},
      {"molecule": "COc1ccc(C(c2ccc(OC)cc2)C(Cl)(Cl)Cl)cc1", "activity change, negative = inhibition": "-8.26% [at 104 µM]"},
      {"molecule": "CN[C@@H](C)[C@H](O)c1ccccc1", "activity change, negative = inhibition": "-0.32%"},
      {"molecule": "O=S(=O)(F)Cc1ccccc1", "activity change, negative = inhibition": "10.1%"},
      {"molecule": "C[C@@H]1CC[C@H]2[C@@H](C)C(=O)O[C@@H]3O[C@@]4(C)CC[C@H]1[C@]32OO4", "activity change, negative = inhibition": "12.5%"},
      {"molecule": "C1CCC(NC2CCCCC2)CC1", "activity change, negative = inhibition": "-4.57%"},
      {"molecule": "O=S(=O)(CC1CS1)c1ccc(Oc2ccccc2)cc1", "note": "(stereo not given)", "activity change, negative = inhibition": "-4.37%"},
      {"molecule": "CCOP(=O)(NC(C)C)Oc1ccc(SC)c(C)c1", "note": "(stereo not given)", "activity change, negative = inhibition": "-1.24% [at 104 µM]"},
      {"molecule": "C[C@](O)(COc1ccc(C#N)cc1)C(=O)Nc1ccc(C#N)c(C(F)(F)F)c1", "activity change, negative = inhibition": "-6.15%"},
      {"molecule": "C[C@]12CC[C@@H]3[C@@H](CCC4=CC(=O)CC[C@@H]43)[C@@H]1CC[C@@H]2OC(=O)CCc1ccccc1", "activity change, negative = inhibition": "5.7%"},
      {"molecule": "Nc1ccc([N+](=O)[O-])cc1", "activity change, negative = inhibition": "-3.84% [at 104 µM]"},
      {"molecule": "O=[N+]([O-])c1cc([N+](=O)[O-])c2ccccc2c1", "activity change, negative = inhibition": "-0.249% [at 104 µM]"}
    ]}
  ]
}
